# Screening results as filed in PubChem.
# The list is not random: actives were taken first. Their share in the collection is about 3.9%.
# HSF1 inhib: HSF1 inhibitors in luciferase reporter cells, primary screen, cell-based, NIH3T3, luminescence. NIH3T3-HGL HSE-luciferase, MG132-induced, luminescence 8 h; stronger effect = lower value. activity change, negative = inhibition, % at 7.5 µM (by protocol). actives 0.77% (n = 300,000). AID 2098, 2009;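 active = more than half of replicate wells show activity change below -50%, luminescence cut by over half; inconclusive = some wells, but at most half, below -50%; inactive = no replicate well below -50%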;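 note: luciferase reports HSF-1 transcriptional activity via heat shock element; 0% = median of DMSO wells and -100% = zero luminescence signal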
# MITF TRPM1 HTS: activators of MITF-driven TRPM1 promoter reporter, primary screen, cell-based, SK-MEL-5, luciferase, single point; SK-MEL-5 TRPM1-promoter luciferase, 24 h; % of positive control, neutral wells = 0; activation, % at 12.5 µM; actives 0.75% (n = 300,000);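 active = mean activation of at least 80% with every replicate also reaching 80%; inconclusive = mean reaches 80% but some replicate falls short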;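 note: 0% = neutral control wells and 100% = parthenolide positive control wells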
# HSF-1 act: HSF-1 activators, primary screen, NIH3T3-HGL cells, MG132 stress, luminescence, single point | NIH3T3-HGL HSF-1 luciferase reporter, 8 h; 100% = twice DMSO control signal | activation, % at 9 µM | actives 1.7% (n = 300,000);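 active = mean replicate activation of at least 50% with a set share of replicates each reaching 50%; inconclusive = only one of those two conditions met; inactive = mean below 50% and too few replicates reaching it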;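 note: 0% = median of the neutral control wells and 100% = twice that signal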
# esBAF inh: Bmi1 luciferase reporter increase in mESCs, primary screen, esBAF inhibitor project, mouse ES cells, Bmi1 luciferase knock-in, single point; actives 2% (n = 350,000); AID 602393, 2012; reporter increase, % at 12.5 µM; 24 h; 100% = twice the neutral-well signal; in the data active = activation above about 40%; inconclusive = no clear call, values can overlap the other calls;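 note: 0% = median of the plate's neutral control wells and 100% = double that signal; a rise in the Bmi1 reporter signal indicates esBAF inhibition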
# Wnt bcat act: Wnt/beta-catenin pathway activators, primary screen, cell-based, plate reader, single point; Wnt/beta-catenin reporter cell assay, activator; activation, % at 9.35 µM; actives 1.2% (n = 300,000); AID 743398, 2014; in the data active = activation above about 30%, passing the limit was not always enough; inconclusive = no clear call, values can overlap the other calls;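 note: 0% = neutral control wells and 100% = positive control wells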
# An asterisk follows results filed as active; ? = inconclusive; . = no result shown.
SMILES,HSF1 inhib,MITF TRPM1 HTS,HSF-1 act,esBAF inh,Wnt bcat act
CCC(=O)Nc1cccc(-c2ccc(N3CCN(C)CC3)nn2)c1,22,85*,17,41*,.
COc1cccc(NC(=S)Nc2ccc(O)cc2)c1,6,28,14,22,5
C[C@@H]1CCCCO[C@@H](CN(C)S(=O)(=O)c2ccccc2)[C@@H](C)CN([C@H](C)CO)C(=O)c2cc(NC(=O)CCC(F)(F)F)ccc2O1,.,.,.,2,.
Cc1ccc(-c2nnn(CC(=O)N(Cc3cccs3)C(C(=O)NC3CCCC3)c3ccncc3)n2)cc1 (stereo unspecified),-55*,-72,-55,?,-2
CCC(=NCc1ccc(Cl)c(Cl)c1)c1nc(-c2ccco2)oc1O,37,25,72*,4,17
CC(C)CCOC(=O)C1C(c2ccccc2)C(C(=O)O)C1c1ccccc1 (stereo unspecified),-4,6,-7,-6,43*
C[C@H]1CN([C@@H](C)CO)C(=O)Cc2cc(NC(=O)c3ccncc3)ccc2O[C@@H]1CN(C)Cc1ccncc1,.,.,.,-2,.
O=c1[nH][nH]c2cc(=O)n(-c3cccc(C(F)(F)F)c3)nc12,8,6,52*,.,-2
Cc1c(-c2ccc(Br)cc2)nc2ccccn12,26,42,51*,.,-1
C[C@@H]1CCCCO[C@@H](CN(C)C(=O)Nc2ccccc2)[C@@H](C)CN([C@H](C)CO)C(=O)c2cc(NS(C)(=O)=O)ccc2O1,.,.,.,0,.
CCOC(=O)c1ccc2nc(NC(=O)C(C)C)sc2c1,26,.,34,37,?
Cc1ccc(-c2cnc3c(c2)C(=O)N([C@H](C)CO)C[C@H](C)[C@H](CN(C)Cc2ccccc2C(=O)O)O3)cc1,.,.,.,4,.
Cc1ccccc1S(=O)(=O)/N=C(/Nc1c(C)n(C)n(-c2ccccc2)c1=O)c1ccccc1,-5,2,-3,3,-3
O=C1c2ccccc2C(=O)N1c1ccc(Br)c2cccnc12,6,-3,0,13,-1
C[C@H](CO)N1C[C@H](C)[C@H](CN(C)Cc2cccc(F)c2)Oc2cc(C#Cc3ccccn3)ccc2S1(=O)=O,.,.,.,-3,.
Cc1noc(C)c1NC(=O)N(C)C[C@@H]1Oc2ccc(NS(=O)(=O)c3ccc(F)cc3)cc2CC(=O)N([C@H](C)CO)C[C@H]1C,.,.,.,1,.
C[C@@H]1CN([C@@H](C)CO)C(=O)c2cc(NC(=O)Nc3ccc4c(c3)OCO4)ccc2O[C@@H](C)CCCCO[C@H]1CN(C)Cc1ccncc1,.,.,.,57*,.
COc1ccc(CN(C)C[C@@H]2Oc3ccc(NS(C)(=O)=O)cc3CC(=O)N([C@H](C)CO)C[C@H]2C)cc1,.,.,.,0,.
C[C@@H]1CCCCO[C@H](CN(C)Cc2ccccc2)[C@@H](C)CN([C@@H](C)CO)C(=O)c2cc(NC(=O)Nc3cccc4ccccc34)ccc2O1,.,.,.,-4,.
COc1ccc(NC(=O)Nc2cccc3c2O[C@@H](CN(C)Cc2ccncc2)[C@H](C)CN([C@@H](C)CO)C3=O)cc1,.,.,.,7,.
CCOC(=O)C(=O)Nc1ccc2c(c1)OCO2,-5,.,-24,-2,3
NC(=O)C1CC(=O)N(c2ccc(OCc3ccc(Cl)c(Cl)c3)cc2)C1 (stereo unspecified),.,.,.,51*,54*
COc1ccc(NC(C)=O)cc1S(=O)(=O)Nc1ccccc1C(=O)NCCc1ccccc1,2,99*,7,55*,19
CC(C)N1CC2(CC(c3ccc(Cl)cc3Cl)=NO2)CN1C(=O)c1ccc(C(C)(C)C)cc1 (stereo unspecified),.,.,.,8,-2
COc1ccccc1N(CC(O)CN1CCC(C)CC1)S(=O)(=O)c1ccccc1 (stereo unspecified),11,12,57*,0,0
SMILES,HSF1 inhib,MITF TRPM1 HTS,HSF-1 act,esBAF inh,Wnt bcat act
Cc1cc(C)cc(NC(=O)CN(C)S(=O)(=O)c2cnc[nH]2)c1,32,-6,80*,-7,.
O=C(NCC[C@H]1CC[C@H](NC(=O)Nc2cc(F)ccc2F)[C@H](CO)O1)Nc1ccc(Cl)cc1,.,.,.,43*,.
O=[N+]([O-])c1ccc2nc(-c3ccccc3)n(OCc3ccc(Cl)cc3)c2c1,17,.,59*,62*,.
CC(C)NC(=O)Nc1ccc2c(c1)C(=O)N([C@H](C)CO)C[C@H](C)[C@H](CN(C)C(=O)c1ccccc1)OCCCC[C@H](C)O2,.,.,.,5,.
CN1CCN(c2ccc(NC(=O)C(C)(c3ccccc3)c3ccccc3)cc2)CC1,-7,9,-5,6,-2
CO[C@@H]1CN(C)C(=O)c2ccc(NC(=O)C3CCCC3)cc2OC[C@H](C)N(C(=O)CC2CC2)C[C@@H]1C,.,.,.,6,.
CCC(c1nnnn1CCc1ccccc1)N(Cc1ccco1)Cc1cc2c(C)ccc(C)c2[nH]c1=O (stereo unspecified),75,-5,128*,.,.
CCN(CC)CCN(C)Cc1nc(C(c2ccccc2)c2ccccc2)no1,15,.,54*,4,-1
O=C(Nc1nccs1)C(Br)C(Br)c1ccccc1 (stereo unspecified),21,54,44,14,37*
c1cc2c(cc1C1CCCN1)OCCCO2 (stereo unspecified),-71*,.,-77,-6,.
Brc1csc(/C=N/Nc2nc3ccccc3s2)c1,21,84*,40,.,.
Cc1nn(-c2ccccc2)c(C)c1C(=O)OCC(=O)Nc1ccccc1,.,86*,.,56*,21
Cc1ccc(-c2nc3cnccn3c2Nc2c(C)cccc2C)o1,-82*,-1,-85,-5,-4
O=C(NCC[C@@H]1CC[C@H](NS(=O)(=O)Cc2ccccc2)[C@@H](CO)O1)C1CCC1,.,.,.,3,.
CCc1nc(SCC(=O)c2cccs2)c2oc3ccccc3c2n1,12,.,66*,.,14
CCC(=O)N(C)C[C@@H]1Oc2ncc(C3=CCCC3)cc2C(=O)N([C@H](C)CO)C[C@H]1C,.,.,.,2,.
Cc1ccc(NC(=O)N2CCCCCC2)cc1C,21,36,34,52*,27
COc1ccccc1/C=C/C(=O)Nc1ccc2c(c1)CCC2,29,114*,44,.,28
Cc1cccc(C)c1N1CCN(C(=O)Nc2ccc3c(c2)OCCO3)CC1,-48,.,-51,22,45*
Cc1cccc(NC(=O)c2cc3ccccc3o2)c1,45,28,76*,63*,42*
Cc1noc(C)c1NC(=O)N(C)C[C@H]1Oc2ccc(NC(=O)Nc3ccc(F)cc3)cc2CC(=O)N([C@H](C)CO)C[C@@H]1C,.,.,.,2,.
Cc1ccc(NC(=O)C(=O)NCCc2c[nH]c3ccccc23)cc1C,5,0,11,.,-1
c1ccc(-c2nc(-c3ccc(-c4ccon4)s3)no2)cc1,18,74,25,53*,36*
C[C@@H]1CN([C@H](C)CO)S(=O)(=O)c2ccc(-c3ccncc3)cc2O[C@@H]1CN(C)Cc1ccccn1,.,.,.,-6,.
Cc1ccc(S(=O)(=O)NN=Cc2ccccc2Cl)cc1,.,.,.,-6,34*
Clc1cccc(N/N=C/c2ccc(N3CCOCC3)cc2)c1,-22,?,-18,-5,-2
